Myeloid diff MLP: induction of myeloid progenitor differentiation, primary screen, cell-based, flow cytometry, MLPCN library; ER-HoxA9 myeloid progenitors, lysozyme-GFP differentiation; calls only at 10 µM; actives 1% (n = 360,000); AID 624256, 2012;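 active means normalized GFP-positive differentiation at or above the plate's own cutoff, the solvent-only control mean plus 3 SD; inconclusive means no clear call, values can overlap the other calls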;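 further: cells exposed to compound for four days before flow analysis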
cardiac RTF act: cardiac RTF calcium sensitivity activators, primary screen, biochemical, IANBD-TnC fluorescence, EC20 calcium. Troponin I, cardiac muscle (Homo sapiens) + Troponin T, cardiac muscle (Homo sapiens) + …. IANBD-labeled TnC RTF fluorescence at EC20 calcium; 0% EC20 calcium, 100% full calcium. activation, % at 7.2 µM. actives 0.24% (n = 340,000);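 active means activation above the mean over all tested compounds plus 3 SD, cut at about 30% in these data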;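 further: rise in fluorescence read as greater calcium sensitivity of cardiac thin filaments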
CRFR2-BP antag: antagonists of CRF-BP/CRF-R2 complex, primary screen, cell-based, HEK293, calcium dye fluorescence, uHTS. AID 588475, 2011. inhibition, % at 11.8 µM. actives 0.59% (n = 350,000). CRF-induced calcium fluorescence;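 active means inhibition of the ligand-induced calcium signal above about 50% at the single tested concentration, limit read from the data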
RTF Ca sens inh: cardiac RTF calcium sensitivity inhibitors, primary screen, biochemical, IANBD-TnC fluorescence, EC70 calcium | inhibition, % at 7.15 µM | IANBD-labeled cardiac RTF, Ca2+ fluorescence | actives 0.12% (n = 340,000) | Troponin I, cardiac muscle (Homo sapiens) + Troponin T, cardiac muscle (Homo sapiens) + … | AID 493244, 2011;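 active means inhibition above the mean inhibition of all tested compounds plus 3 SD, cut at about 17% in these data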;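 further: assay run at fixed EC70 calcium of 1.6 mM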
CRFBP-R2 agonist: agonists of CRF-BP/CRF-R2 complex, primary screen, cell-based, HEK293, calcium dye fluorescence, uHTS; actives 0.46% (n = 350,000); CRF-binding protein / CRF receptor 2 complex (human); activation, % at 13.2 µM; calcium dye fluorescence (FLIPR); percent of saturating CRF peptide response;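 active means activation of at least 50%, plus an integration ratio under a set limit after plate pattern correction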
Hits are given with their value; - = inactive; ? = inconclusive; . = no result given; + = active, no number. The list is not random: actives were taken first. Their share in the collection is about 2.2%.

SMILES	Myeloid diff MLP	cardiac RTF act	CRFR2-BP antag	RTF Ca sens inh	CRFBP-R2 agonist
O=C(O)c1ccccc1NS(=O)(=O)c1ccc(NN=Cc2ccccc2F)c([N+](=O)[O-])c1	-	-	-	-	-
COc1ccc(C)cc1S(=O)(=O)N(CC(=O)N1CCOCC1)Cc1ccccc1	-	-	-	-	-
O=C(N/N=C/C1=C(N2CCOCC2)C(=C\c2ccccc2)/CC1)Nc1ccccc1	-	-	-	-	-
c1ccc2c(c1)NCC1CCCN21 (stereo not drawn)	+	-	-	-	-
COc1cccc(NC(=O)C(=O)N2CCOCC2)c1	+	-	-	-	-
COC(=O)c1ccc(NC(=O)c2ccc(NC(=O)c3ccco3)cc2)cc1	-	-	-	-	-
CN(CC1CCOCC1)C(=O)CC1C(=O)NCCN1Cc1ccc(Cl)c(F)c1 (stereo not drawn)	-	-	79	-	-
O=C1N=c2ccccc2=C1c1sc(=S)n(NC(=O)c2cccc(O)c2)c1O	-	-	64.6	-	-
Fc1ccc(C2=CC(c3ccco3)n3ncnc3N2)cc1 (stereo not drawn)	-	70.5	-	-	65.0
COc1ccccc1N1C(=O)C(Cl)=C(Nc2ccccc2O)C1=O	-	-	-	-	84
C=CCOc1ccc(/C=C2\SC(=S)N(C(C(=O)O)c3ccccc3)C2=O)cc1 (stereo not drawn)	-	-	55	-	-
COc1ccccc1C(=O)NCC(=O)OCc1nnc(-c2ccccc2)o1	-	.	-	.	-
COc1ccc(CNC(=O)CN(Cc2ccccc2)S(=O)(=O)c2ccc(Cl)cc2)cc1	-	-	-	-	-
COc1ccc(S(=O)(=O)N2CCCCCC2)cc1C(=O)N(C)Cc1c(F)cccc1Cl	-	-	-	-	-
N#CC1=C(N)C(C#N)(C#N)C(c2cccnc2)C2CN(C(=O)OCc3ccccc3)CC=C12 (stereo not drawn)	-	-	-	-	-
N#Cc1ccc(-c2ccco2)nc1SCC(=O)c1ccc(Cl)cc1	+	-	-	-	-
C[C@H](CO)N1C[C@H](C)[C@@H](CN(C)C(=O)Nc2ccc(C(F)(F)F)cc2)Oc2ccc(NC(=O)CCC(F)(F)F)cc2C1=O	-	-	-	-	-
O=C(COc1ccc(Cl)cc1)NCc1ccccc1	-	152	-	-	-
CN(C)C(=O)C1CC(=O)OC12CCCCC2 (stereo not drawn)	-	-	114	-	-
O=C(CCc1ccccc1)NNC(=O)COc1ccccc1Cl	-	-	-	-	-
N#C/C(=C(/O)CCl)c1nc2c(s1)CCc1ccccc1-2	+	-	-	-	-
Brc1ccc(C2=CC(c3cccs3)n3ncnc3N2)cc1 (stereo not drawn)	+	707.2	-	-	318.2
CC1(C2CC2)NC(=O)N(CC(=O)Nc2ccccc2-c2ccccc2)C1=O (stereo not drawn)	-	-	-	-	-
O=C1c2ccccc2-c2onc3ccc(NCc4ccco4)c1c23	.	715	-	-	148
Cc1ccccc1-c1cc2nc(-c3ccc([N+](=O)[O-])cc3)cc(=O)n2[nH]1	-	-	71	-	-
SMILES	Myeloid diff MLP	cardiac RTF act	CRFR2-BP antag	RTF Ca sens inh	CRFBP-R2 agonist
CCc1c(C)nc(SCC(=O)N2CCCCC2CC)[nH]c1=O (stereo not drawn)	-	-	-	-	-
O=C(Oc1ccccc1)c1ccc(NC(=O)c2ccco2)cc1	-	-	78.6	-	-
CSc1nc(Sc2ccccc2Cl)c2ccccc2n1	-	-	-	-	-
Nc1cccc(N2C(=O)c3cccc4c(N)ccc(c34)C2=O)c1	+	291	-	-	162
Cc1cccc(C(=O)O/N=C(\N)c2ccc(Cl)cc2)c1	-	-	-	-	-
C1=C(c2ccc(-c3ccccc3)cc2)Nc2ncnn2C1c1ccco1 (stereo not drawn)	-	335.9	-	-	208.3
CCOc1ccc(S(=O)(=O)NN=C(C)c2cccnc2)cc1	-	-	-	-	-
NC(=O)c1cc2ccc(O)cc2oc1=NCc1ccccc1	-	60.2	-	-	319.2
CCOC(=O)C1CCN(Cc2cc(=O)oc3c(C)c(C)ccc23)CC1	+	-	-	-	-
CCCNC(=O)c1nnsc1S(=O)(=O)c1ccc(Cl)cc1	?	-	70.2	-	-
CC1=CC(C)(C)n2c(O)c(N=NC(N)=S)c3c(C)ccc1c32	+	-	-	-	-
Cc1ccc2nsnc2c1NC(=S)NC(=O)c1ccco1	-	-	-	-	-
CC1(c2ccc(Cl)cc2)NC(=O)N(CC(=O)N2CCc3ccccc32)C1=O (stereo not drawn)	-	-	-	-	82
Cc1ccc(C(C)C)c(OCC(=O)OCC(=O)NC2CCS(=O)(=O)C2)c1 (stereo not drawn)	-	-	-	-	-
Cc1cc(NC(=O)C(C)SCC(=O)Nc2nnc(CC(C)C)s2)no1 (stereo not drawn)	.	-	-	-	-
CN(N=Nc1ccc([N+](=O)[O-])cc1)c1ccccc1	-	511.4	-	-	83.7
Cc1ccccc1-n1c(SCC(=O)c2c(N)n(C)c(=O)n(C)c2=O)nc2sc3c(c2c1=O)CCCC3	+	-	-	-	-
O=C1NC[C@@H](CCCCN2CCN(CC3CCCCC3)C(=O)C2=O)N(CCC2CCCCC2)C1=O	-	.	.	.	.
O=C(CN1CCN(C(=O)c2ccco2)CC1)Nc1c2c(nc3c1CCC3)CCCC2	-	-	71.7	-	-
Nc1ccc(C(=O)NCC(=O)O)cc1	+	-	-	-	-
CCOC(=O)Cc1csc(N/C(=N/S(=O)(=O)c2cc(Br)ccc2OCC)c2ccccc2)n1	-	-	-	-	-
Cc1c(C(=O)NCc2ccc3c(c2)OCCO3)sc(=O)n1Cc1ccccc1C(F)(F)F	+	.	.	.	.
O=C(COC(=O)c1ccc([N+](=O)[O-])o1)NC1CCCCC1	-	-	-	-	-
CC1(C)Cc2nc3sc4c(SCC(=O)NCc5ccccc5)ncnc4c3cc2CO1	+	-	-	-	-
Cn1ccc(C(=O)OCC(=O)Nc2cccc3ccccc23)n1	-	-	-	-	-
CCCCN(C=O)c1c(CC)nc2c(OCCOc3ccc(F)cc3)cccn12	-	.	.	.	.
Cc1[nH]c2ccccc2c1C(=O)CN1CCCCC1C (stereo not drawn)	-	-	-	-	74.4
O=S(=O)(Nc1nc2ccccc2nc1NCc1ccco1)c1ccccc1	+	-	-	-	-
CCCCOc1[nH]c2nc(-c3ccco3)n(Cc3ccco3)c(=N)c2c1C#N	-	-	-	-	-

Bioassay records: PubChem BioAssay, several laboratories
